Assay results from PubChem BioAssay (Tox21).
“And” between values parts separate entries of the source, which are not always exact repeats. Identical values can stand only once. Values without a mark were called inactive. Inconclusive results are not listed. Entries that show only a call come without a potency. The source made the active and inactive calls. Unless noted, the call rests on the fitted dose curve; in most records, active means well fitted curve in the direction sought with a large enough effect in the repeat runs; inconclusive means weak or mixed curves; inactive means no such curve, though single readings can be large; an effect the other way counts as inactive or inconclusive.

Key:
[1] = molecular target: Thyrotropin receptor (Homo sapiens) (UniProt P16473); assay: qHTS assay to identify small molecule antagonists of the thyroid stimulating hormone receptor (TSHR) signaling pathway (AID 1259385; calls by dose curve; further: nearly all actives have a fitted effect of over 20% in size)
Chain of Thyrotropin receptor (Homo sapiens) (P16473 whole entry, looked up): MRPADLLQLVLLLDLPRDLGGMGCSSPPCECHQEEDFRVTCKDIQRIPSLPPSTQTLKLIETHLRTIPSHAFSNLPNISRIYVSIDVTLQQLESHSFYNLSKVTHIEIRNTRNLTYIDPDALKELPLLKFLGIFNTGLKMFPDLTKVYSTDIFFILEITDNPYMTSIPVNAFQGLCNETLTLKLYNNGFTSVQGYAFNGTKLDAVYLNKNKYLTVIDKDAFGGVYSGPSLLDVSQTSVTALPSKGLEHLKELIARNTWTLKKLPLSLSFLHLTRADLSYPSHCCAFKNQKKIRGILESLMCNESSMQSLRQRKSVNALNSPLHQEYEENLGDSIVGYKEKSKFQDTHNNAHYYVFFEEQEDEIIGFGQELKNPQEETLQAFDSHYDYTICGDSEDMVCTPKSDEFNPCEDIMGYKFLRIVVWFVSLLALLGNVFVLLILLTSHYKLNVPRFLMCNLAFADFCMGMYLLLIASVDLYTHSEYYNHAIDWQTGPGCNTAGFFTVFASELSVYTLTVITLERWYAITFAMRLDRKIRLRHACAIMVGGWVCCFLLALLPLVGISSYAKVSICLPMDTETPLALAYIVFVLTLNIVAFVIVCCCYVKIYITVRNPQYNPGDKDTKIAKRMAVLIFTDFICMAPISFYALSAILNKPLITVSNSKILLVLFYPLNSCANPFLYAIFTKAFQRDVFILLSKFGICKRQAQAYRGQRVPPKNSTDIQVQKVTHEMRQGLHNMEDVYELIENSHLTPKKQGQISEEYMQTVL
Procedure, shortened: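 TSHR-HEK293 cells were plated and held 18 h at 37C/5% CO2, then given compound plus Ro20-1724 and stimulated with TSH at 1.5 ng/mL final. After 30 min at room temperature, cAMP was detected with cAMP-d2/anti-cAMP-cryptate (1 h) by fluorescence.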

[2] = qHTS assay to identify small molecule agonists of the estrogen receptor alpha (ER-alpha) signaling pathway in the presence of an antagonist - cell viability counter screen (AID 1259386);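 further: cells exposed to compounds for 22 h at 37 °C before the viability read; nearly all actives have a fitted effect of over 30% in size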; further: potency means the concentration at half of the fitted maximal effect
Procedure, shortened: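 The test measures whether compounds kill ER-alpha reporter cells (VM7Luc4E2) under antagonist co-treatment (ICI-182,780, 10.0nM). Fluorescence from CellTiter-Fluor is read after a 22hr exposure.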

[3] = molecular target: Progesterone receptor (Homo sapiens) (UniProt P06401); assay: qHTS assay to identify small molecule agonists of the progesterone receptor (PR) signaling pathway (AID 1346784; calls by dose curve; further: nearly all actives have a fitted effect of over 30% in size)
Chain of Progesterone receptor (Homo sapiens) (P06401 whole entry, looked up): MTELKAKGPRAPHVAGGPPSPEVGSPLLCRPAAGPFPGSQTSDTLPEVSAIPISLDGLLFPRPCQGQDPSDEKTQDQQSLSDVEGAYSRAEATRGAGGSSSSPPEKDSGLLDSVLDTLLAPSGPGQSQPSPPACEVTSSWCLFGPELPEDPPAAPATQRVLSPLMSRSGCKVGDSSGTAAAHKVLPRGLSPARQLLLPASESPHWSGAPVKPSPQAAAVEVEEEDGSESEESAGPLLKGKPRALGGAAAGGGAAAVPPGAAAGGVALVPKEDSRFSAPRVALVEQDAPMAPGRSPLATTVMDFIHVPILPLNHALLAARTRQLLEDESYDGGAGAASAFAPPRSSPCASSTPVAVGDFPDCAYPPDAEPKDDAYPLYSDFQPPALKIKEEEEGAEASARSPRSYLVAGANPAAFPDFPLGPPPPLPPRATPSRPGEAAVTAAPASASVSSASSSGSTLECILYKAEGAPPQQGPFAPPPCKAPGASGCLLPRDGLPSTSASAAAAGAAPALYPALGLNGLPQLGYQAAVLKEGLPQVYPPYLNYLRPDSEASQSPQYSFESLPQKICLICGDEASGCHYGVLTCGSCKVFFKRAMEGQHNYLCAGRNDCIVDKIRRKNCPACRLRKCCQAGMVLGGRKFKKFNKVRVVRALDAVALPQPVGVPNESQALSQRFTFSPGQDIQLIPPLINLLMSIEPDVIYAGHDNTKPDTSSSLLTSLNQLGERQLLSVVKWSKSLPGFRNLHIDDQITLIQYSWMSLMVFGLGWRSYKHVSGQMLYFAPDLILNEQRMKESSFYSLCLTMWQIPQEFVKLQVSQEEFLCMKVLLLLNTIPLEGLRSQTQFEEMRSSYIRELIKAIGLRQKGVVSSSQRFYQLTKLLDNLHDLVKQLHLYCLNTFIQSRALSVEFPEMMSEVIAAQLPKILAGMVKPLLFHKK
Procedure, shortened: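 Seed PR-UAS-bla HEK 293T cells (2% charcoal-stripped FBS), incubate 6 hr at 37C; add compounds in DMSO, 16 hr at 37C; add LiveBLAzer B/G substrate, 2 hr RT; read fluorescence intensity.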

[4] = qHTS assay to identify small molecule agonists of the progesterone receptor (PR) signaling pathway - cell viability counter screen (AID 1346799; calls by dose curve; further: nearly all actives have a fitted effect of over 45% in size)
Procedure, shortened: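 Using the same plates as the PR reporter screen, HEK293T PR-UAS-bla cells received compounds for 16 hr at 37C and were then lysed with CellTiter-Glo; luminescence was read 30 min later at room temperature.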

[5] = qHTS assay to identify small molecule antagonists of the TGF-beta/Smad signaling pathway - cell viability counter screen (AID 1346824); further: nearly all actives have a fitted effect of over 50% in size
Procedure, shortened: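 SBE-bla HEK 293T cells were plated overnight at 37 C, then given compounds in DMSO plus TGF-beta1 (added as 0.25 ng/mL solution) for 5 hr. After the bla read, CellTiter-Glo was added to the same wells and luminescence read after 30 min at room temperature.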

[6] = qHTS assay to identify small molecule agonists of the TGF-beta/Smad signaling pathway - cell viability counter screen (AID 1346829); further: top concentration of the series differs between compounds; nearly all actives have a fitted effect of over 45% in size
Procedure, shortened: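 Cytotoxicity counter screen: CellTiter-Glo luminescence (30 min, room temperature) measured in the SBE-bla HEK 293T reporter wells after 5 hr compound treatment at 37 C and the 2 hr substrate step.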

[7] = qHTS assay to identify small molecule agonists of the TGF-beta/Smad signaling pathway (AID 1346859; active means well fitted activation curve with a large enough effect in the signal ratio in the repeat runs, not every such curve was filed as active; the % refers to the signal ratio; further: series mostly up to about 77 µM)
Procedure, shortened: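 Beta-lactamase reporter activity downstream of Smad binding elements was measured in stably transfected HEK 293T cells; compounds were incubated for 5 hr, substrate for 2 hr at room temperature.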

[8] = molecular target: Thyrotropin-releasing hormone receptor (Homo sapiens) (UniProt P34981); assay: qHTS assay to identify small molecule antagonists of the thyrotropin-releasing hormone receptor (TRHR) signaling pathway (AID 1346877; active means well fitted inhibition curve with a large enough effect in the repeat runs, not every such curve was filed as active; further: series mostly up to about 51 µM)
Chain of Thyrotropin-releasing hormone receptor (Homo sapiens) (P34981 whole entry, looked up): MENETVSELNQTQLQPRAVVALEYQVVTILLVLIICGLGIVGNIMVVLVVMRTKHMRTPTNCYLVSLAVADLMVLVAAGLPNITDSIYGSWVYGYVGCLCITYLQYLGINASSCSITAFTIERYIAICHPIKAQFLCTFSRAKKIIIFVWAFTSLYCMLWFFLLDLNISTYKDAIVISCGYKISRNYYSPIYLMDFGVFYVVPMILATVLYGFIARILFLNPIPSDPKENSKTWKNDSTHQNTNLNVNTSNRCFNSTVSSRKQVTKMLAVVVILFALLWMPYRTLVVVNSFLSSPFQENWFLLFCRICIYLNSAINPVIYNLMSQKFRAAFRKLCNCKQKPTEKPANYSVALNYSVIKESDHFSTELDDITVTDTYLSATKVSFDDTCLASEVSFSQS
Procedure, shortened: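 Overnight-plated (18 h, 37 °C) HEK293 cells expressing TRHR were dye-loaded 2 h, treated with compound, then stimulated with TRH at 1 nM final. Fluorescence intensity was captured every second for 3 min.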

[9] = Human pregnane X receptor (PXR) small molecule agonists, qHTS cell viability counter screen (AID 1346977); further: nearly all actives have a fitted effect of over 50% in size; further: potency means the concentration at half of the fitted maximal effect
Procedure, shortened: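 After a 5hr pre-incubation, PXR-Luc HepG2 cells received compounds plus positive control in DMSO and were kept 24hr at 37C. Cell viability was quantified by fluorescence from CellTiter-Fluor added for the final hour.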

[10] = Caspase-3/7 induction in HepG2 cells by small molecules, qHTS assay (AID 1346978); further: nearly all actives have a fitted effect of over 15% in size
Procedure, shortened: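 Wild-type HepG2 cells (2,000/well) were settled 5 h at 37 C, 5% CO2, then exposed to compounds in DMSO for 17 h. Caspase-3/7 activity was read by luminescence 30 min after adding Caspase-Glo 3/7 reagent at room temperature.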

[11] = Caspase-3/7 induction in CHO-K1 cells by small molecules, qHTS cell viability counter screen (AID 1346979); further: nearly all actives have a fitted effect of over 35% in size; further: potency means the concentration at half of the fitted maximal effect
Procedure, shortened: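 Multiplexed with Caspase-Glo 3/7 in CHO-K1 cells, this counter screen added CellTiter-Fluor after 16hr of compound exposure and recorded fluorescence 1hr later.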

[12] = Caspase-3/7 induction in CHO-K1 cells by small molecules, qHTS assay (AID 1346980); further: nearly all actives have a fitted effect of over 15% in size
Procedure, shortened: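 Wild-type cells were seeded at 1,500 per well and settled 5 hr at 37 C, 5% CO2, then exposed to DMSO-dissolved compounds for 17 hr. Caspase-Glo 3/7 reagent was added, and luminescence was read after 30min at room temperature.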

[13] = Caspase-3/7 induction in HepG2 cells by small molecules, qHTS cell viability counter screen (AID 1346981); further: nearly all actives have a fitted effect of over 30% in size; further: potency means the concentration at half of the fitted maximal effect
Procedure, shortened: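 Treatment of HepG2 cells with DMSO-delivered compounds ran 16 hr at 37 C following a 5-hr pre-incubation of 2,000 cells/well. CellTiter-Fluor fluorescence, read after 1 hr, served as the viability measure in a qHTS format.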

[14] = molecular target: Nuclear receptor subfamily 1 group I member 2 (Homo sapiens) (UniProt O75469); assay: Human pregnane X receptor (PXR) small molecule agonists, qHTS assay (AID 1346982); further: nearly all actives have a fitted effect of over 35% in size; further: potency means the concentration at half of the fitted maximal effect
Chain of Nuclear receptor subfamily 1 group I member 2 (Homo sapiens) (O75469 whole entry, looked up): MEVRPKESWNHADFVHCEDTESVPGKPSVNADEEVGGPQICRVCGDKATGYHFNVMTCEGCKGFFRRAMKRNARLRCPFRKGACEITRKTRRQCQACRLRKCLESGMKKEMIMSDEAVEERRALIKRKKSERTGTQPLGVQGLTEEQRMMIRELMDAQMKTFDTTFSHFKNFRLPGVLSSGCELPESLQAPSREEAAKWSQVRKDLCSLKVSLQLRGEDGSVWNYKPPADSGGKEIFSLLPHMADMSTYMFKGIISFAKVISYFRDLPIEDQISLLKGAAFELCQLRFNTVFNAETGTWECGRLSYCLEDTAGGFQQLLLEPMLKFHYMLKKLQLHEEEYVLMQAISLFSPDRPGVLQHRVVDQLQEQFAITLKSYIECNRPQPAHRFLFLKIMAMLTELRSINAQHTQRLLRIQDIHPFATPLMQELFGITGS
Procedure, shortened: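 Stable HepG2 line reporting PXR-mediated CYP3A4 expression via luciferase. Treatment: 24 hr with compounds in DMSO at 37 C. Detection: ONE-Glo luminescence.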

[15] = molecular target: Nuclear receptor subfamily 1 group I member 2 (Rattus norvegicus) (UniProt Q9R1A7); assay: Rat pregnane X receptor (rPXR) activation by small molecules, qHTS assay (AID 1346983); details: rPXR luciferase reporter cells, One-Glo luminescence, 24 h; max activation: hits give high values; further: nearly all actives have a fitted effect of over 20% in size
Chain of Nuclear receptor subfamily 1 group I member 2 (Rattus norvegicus) (Q9R1A7 whole entry, looked up): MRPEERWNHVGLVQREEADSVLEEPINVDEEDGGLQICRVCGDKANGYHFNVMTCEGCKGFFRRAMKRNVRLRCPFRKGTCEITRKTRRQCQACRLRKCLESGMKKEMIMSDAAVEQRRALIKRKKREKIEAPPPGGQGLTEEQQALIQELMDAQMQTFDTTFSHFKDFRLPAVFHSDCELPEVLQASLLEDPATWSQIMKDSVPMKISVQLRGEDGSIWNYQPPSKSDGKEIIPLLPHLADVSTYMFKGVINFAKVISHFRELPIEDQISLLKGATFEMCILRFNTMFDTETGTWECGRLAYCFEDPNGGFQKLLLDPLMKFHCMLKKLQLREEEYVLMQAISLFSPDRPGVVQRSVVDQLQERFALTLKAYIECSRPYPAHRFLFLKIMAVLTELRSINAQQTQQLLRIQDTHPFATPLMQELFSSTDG
Procedure, shortened: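 Cell-based rPXR luciferase reporter assay, 2,000 cells per well, rested 5hr at 37 C before compound addition in DMSO, then 24 hr at 37 C. One-Glo reagent was added and luminescence read after 30 min at room temperature.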

[16] = molecular target: Nuclear receptor subfamily 1 group I member 2 (Homo sapiens) (UniProt O75469); assay: CYP3A4 induction through human pregnane X receptor (PXR) by small molecules, qHTS assay (AID 1346984); further: nearly all actives have a fitted effect of over 40% in size
Procedure, shortened: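 After 24 h at 37C with compound, DPX-2 cells (HepG2, co-transfected PXR response element and CYP3A4 promoter-luciferase) got 3uM final P450-Glo Luciferin-IPA for 3 h; One-Glo luminescence followed.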

[17] = molecular target: Nuclear receptor subfamily 1 group I member 2 (Homo sapiens) (UniProt O75469); assay: Human pregnane X receptor (PXR) activation by small molecules, qHTS assay (AID 1346985); further: nearly all actives have a fitted effect of over 40% in size
Procedure, shortened: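 DPX-2 cells (HepG2 co-transfected with a PXR response element and a CYP3A4-promoter luciferase construct) were seeded at 2,000 per well, rested 5 hr at 37C, then exposed to DMSO-dissolved compounds for 24 hr. Activation was read as luciferase luminescence.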

[18] = molecular target: Progesterone receptor (Homo sapiens) (UniProt P06401); assay: qHTS assay to identify small molecule antagonists of the progesterone receptor (PR) signaling pathway (AID 1346795; active means well fitted inhibition curve with a large enough effect in the signal ratio in the repeat runs, not every such curve was filed as active; the % refers to the signal ratio)
Procedure, shortened: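 Screening used a GripTite HEK293T line with PR-responsive UAS-beta-lactamase. Cells were challenged with compound in the presence of 1 nM R5020 final for 16 hr at 37C; B/G FRET substrate, 2 hr room temperature, fluorescence.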

[19] = qHTS assay to identify small molecule antagonists of the progesterone receptor (PR) signaling pathway - cell viability counter screen (AID 1346798); further: series mostly up to about 92 µM; nearly all actives have a fitted effect of over 50% in size
Procedure, shortened: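 Measures cytotoxicity in parallel with the PR antagonist reporter read: HEK293T PR-UAS-bla cells get compound and R5020 for 16 hr, and remaining viable cells are quantified by CellTiter-Glo luminescence.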

[20] = molecular target: Thyrotropin-releasing hormone receptor (Homo sapiens) (UniProt P34981); assay: qHTS assay to identify small molecule agonists of the thyrotropin-releasing hormone receptor (TRHR) signaling pathway (AID 1346891; calls by dose curve;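 further: HEK293 cells expressing TRHR with calcium dye readout; series mostly up to about 58 µM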)
Procedure, shortened: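 Overnight-plated (18 h, 37 °C, 5% CO2) TRHR-Hek293 cells; 2 h calcium dye at 37 °C; compound in DMSO; 3-min kinetic fluorescence read.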

Row | SMILES | outcome [1] | Potency [2] | Potency [3] | Potency [4] | Potency [5] | Potency [6] | outcome [7] | outcome [8] | Potency [9] | Potency [10] | Potency [11] | Potency [12] | Potency [13] | Potency [14] | max activation [15] | outcome [16] | outcome [17] | Potency [18] | Potency [19] | Potency [20]
1 | CC1CC(OC(=O)c2ccccc2O)CC(C)(C)C1 (configuration not stated) | inactive | inactive | inactive | inactive | inactive | inactive | inactive | inactive | inactive | inactive | inactive | inactive | inactive | inactive | -1.96% | inactive | inactive |  |  | 
2 | Cc1cc(NS(=O)(=O)c2ccc(N)cc2)no1 |  | inactive | inactive | inactive | inactive | inactive | inactive |  | inactive | inactive | inactive | inactive | inactive |  |  |  |  | inactive | inactive | 
3 | O=[N+]([O-])c1cc(N(CCO)CCO)ccc1NCCO |  | 34.3 µM (active) and 27.3 µM (active) | inactive | inactive | inactive | inactive | inactive |  | 30.6 µM (active) |  | 27.3 µM (active) and 30.6 µM (active) | inactive | 30.6 µM (active) and 48.6 µM (active) | inactive |  |  |  | inactive | inactive | 
4 | CCCCNC(N)=O |  | inactive | inactive | inactive | inactive | inactive | inactive | inactive | inactive | inactive | inactive | inactive | inactive | inactive |  |  |  |  | inactive | 
5 | CCCCCC/C=C/CCCCCCCC(=O)O | inactive | inactive | inactive | inactive | inactive | inactive | inactive | inactive | inactive |  | inactive | inactive | inactive | inactive |  |  |  |  |  | inactive
6 | Cc1cc(Cc2ccc(N)c(C)c2)ccc1N |  | inactive | inactive | inactive | inactive | inactive | inactive | inactive | inactive | inactive | inactive | inactive | inactive | 61.1 µM (active) |  |  |  |  | inactive | inactive
7 | CCCCCCCCCCC=CC1CC(=O)OC1=O (configuration not stated) | inactive | inactive | inactive | inactive | inactive | inactive | inactive |  | inactive |  | inactive | inactive | inactive | inactive |  |  |  |  |  | 
8 | NC(=O)NNc1ccccc1 | inactive | inactive | inactive | inactive | inactive | inactive | inactive | inactive | inactive |  | inactive | inactive | inactive |  | -0.925% and 0.997% |  |  |  |  | inactive
9 | CCOC(=O)C1OC1c1ccccc1 (configuration not stated) |  | inactive | inactive | inactive | inactive | inactive | inactive | inactive | inactive | inactive | inactive | inactive | inactive | inactive |  |  |  |  |  | 
10 | O=C1N=C(O)CN1/N=C/c1ccc(-c2ccc([N+](=O)[O-])cc2)o1 |  | 27.3 µM (active) and 26.6 µM (active) | inactive | inactive | inactive | inactive |  |  | 27.3 µM (active) and 23.7 µM (active) |  | 54.5 µM (active) and 26.6 µM (active) | inactive | 48.6 µM (active) |  | -4.97% |  |  | inactive |  | 
11 | O=C(Cl)c1c(Cl)c(Cl)c(C(=O)Cl)c(Cl)c1Cl |  | inactive | inactive | inactive | inactive | inactive | inactive | inactive | inactive | inactive | inactive | inactive | inactive | inactive |  |  |  | inactive | inactive | inactive
12 | CS(=O)(=O)c1ccc([C@@H](O)[C@@H](CO)NC(=O)C(Cl)Cl)cc1 |  | inactive | inactive | inactive | inactive | inactive | inactive |  | inactive | inactive | inactive | inactive | inactive | inactive | -0.108% | inactive | inactive |  |  | 
